Measured values as given in PubChem BioAssay (EPA / NIEHS).
The source made the active and inactive calls. The calls were made as follows: active = hit-call score of the fitted dose curve at least 0.9, where 1 is the maximum; inactive = score below 0.9.

Assay: CCTE_Shafer_MEA_acute_synchrony_index: CCTE's Neural Acute Assay for Synchrony, Shafer Lab (AID 2284027);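 also: fitted for loss of signal so actives lower synchrony relative to DMSO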
Description: CCTE_Shafer_MEA_acute assay is conducted using Axion Biosystems 48 well microelectrode array (MEA) plates and Maestro recording system. Each well of the MEA plate contains a grid of 16 microelectrodes embedded in the culture surface. Electrically active cells, such as neurons, can be cultured over the electrodes, and electrical activity in these cells can be recorded extracellularly. The spontaneous firing of neurons is captured from each electrode on a microsecond timescale providing both temporally and spatially precise data. […] The CCTE_Shafer_MEA_acute assay uses primary cultures of rat cortical neurons. As these cultures mature over time, neural networks develop functional activity and form cohesive networks in which electrical activity can be highly coordinated. Baseline 40-minute recordings are made on days post-plating 13 or 15, followed by a secondary 40-minute recording after chemical exposure.CCTE_Shafer_MEA_acute_synchrony_index is a component of the CCTE_Shafer_MEA_acute assay. It measures the synchrony of the neural network as a unitless measure between 0 (low synchrony) to 1 (high synchrony) during a recording in a microelectrode array (MEA) using Axion Biosystems Maestro 768 channel amplifier with the AxIS adaptive spike detector. The recordings before and after chemical treatment are used to calculate a percent change in the synchrony index in each well.Data from the assay component CCTE_Shafer_MEA_acute_synchrony_index was analyzed into 1 assay endpoint. This assay endpoint, CCTE_Shafer_MEA_acute_synchrony_index, was analyzed in the negative analysis fitting direction relative to DMSO as the negative control and baseline of activity. Using a type of functional reporter, gain or loss-of-signal activity can be used to understand electrical activity.
Spontaneous activity in the cortical cultures was recorded using an Axion Biosystems Maestro 768 channel amplifier and Axion Integrated Studios (AxIS) v1.8 (or later) software. The amplifier recorded from all channels simultaneously (gain = 1200 x; sampling rate = 12.5 kHz/channel): raw signals were filtered with a Butterworth band-pass filter (300-5000 Hz), which filters out slower local field potentials leaving only fast potentials, i.e., "spikes", arising from extracellular currents associated with action potentials (Pine 2006; Wheeler and Nam 2011). On-line spike detection of filtered signals was conducted with the AxIS adaptive spike detector, using a threshold of 8x the root mean squared (rms) noise on each channel. Any electrodes with rms noise levels greater than 5 uV were grounded (e.g., no data were recorded). Once grounded, an electrode was grounded for the duration of the experiment. All recordings were conducted at 37 C. Wells were deemed usable if on the day of the exposure >/= 10 electrodes were active (defined as >/= 5 spikes/min). On DIV 13 or 15, a minimum of three wells from one cortical culture preparation were treated with each compound (0.03-40 uM). Prior to recording baseline activity, each mwMEA plate was placed in the Maestro at 37 C and allowed to sit for 20 min while firing rates stabilized. Baseline activity (40 min) was recorded before the addition of each compound. An additional 40 min of spontaneous activity was recorded in the presence of each compound. Changes in network parameters relative to baseline were assessed following compound treatment.

SMILES | outcome | AC50
CCCCC=O | inactive | 
CCCCCCCCCCCC | inactive | 
CCCCc1oc2ccccc2c1C(=O)c1cc(I)c(OCCN(CC)CC)c(I)c1 | inactive | 
OCC(CO)(CBr)CBr | inactive | 
CN(C)CCOC(c1ccccc1)c1ccccc1 | inactive | 
CC(=O)Nc1ccc(O)cc1 | inactive | 
O=C1NS(=O)(=O)c2ccccc21 | inactive | 
N=C(N)c1ccc(OCCCCCOc2ccc(C(=N)N)cc2)cc1 |  | 26.3 µM (active)
Oc1c(Cl)cc(Cl)cc1Sc1cc(Cl)cc(Cl)c1O |  | 8.67 µM (active)
Oc1ccc(Cc2ccccc2O)cc1 | inactive | 
CCC(C)c1ccccc1O (configuration not stated) |  | 7.45 µM (active)
O=C(CCCN1CCC(O)(c2ccc(Cl)cc2)CC1)c1ccc(F)cc1 | inactive | 
